In PMC7862700, “An all-to-all approach to the identification of sequence-specific readers for epigenetic DNA modifications on cytosine”:

Assays:
Experiment in all cases: DAPPL (digital affinity profiling via proximity ligation, sequencing); 10 mM Tris-HCl pH 7.5, 50 mM NaCl, 1 mM DTT, 4% glycerol, room temperature, 30 min; GST-TFs on glutathione beads, 16-mer random dsDNA library, 0.1% formaldehyde crosslink after washing; high values mean tight binding
FLI1 = target: T1, FLI1 (Homo sapiens, UniProt Q01543 1-452); conditions: protein: recombinant; tags: N-terminal GST; dsDNA, one strand shown
T1 sequence: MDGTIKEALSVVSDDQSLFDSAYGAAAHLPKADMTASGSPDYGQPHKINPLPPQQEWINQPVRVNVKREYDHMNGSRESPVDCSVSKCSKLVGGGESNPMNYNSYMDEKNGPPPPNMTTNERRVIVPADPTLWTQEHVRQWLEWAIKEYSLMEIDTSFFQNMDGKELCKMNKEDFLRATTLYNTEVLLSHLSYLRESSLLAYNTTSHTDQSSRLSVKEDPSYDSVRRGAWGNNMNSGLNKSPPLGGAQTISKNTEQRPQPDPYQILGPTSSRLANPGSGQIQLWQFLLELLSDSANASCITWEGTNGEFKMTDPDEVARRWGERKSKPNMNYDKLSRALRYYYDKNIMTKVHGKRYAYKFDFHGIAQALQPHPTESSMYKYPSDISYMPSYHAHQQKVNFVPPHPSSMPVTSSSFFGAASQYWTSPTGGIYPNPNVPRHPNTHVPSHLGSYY
In short: (§1)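 The binding signal reported is, for every hexamer, its read frequency for a factor over its read frequency for the tag-only sample. Reads came from pools of yeast-expressed, GST-fused human transcription factors on glutathione beads, barcoded with DNA and mixed with that sample, which were incubated with 200 nmole of a random double-stranded 16-mer DNA library in Tris/NaCl/DTT/glycerol buffer at room temperature for 30 min. After washing, the pools were crosslinked with 0.1% formaldehyde, proximity-ligated with BsaI/T4 ligase for 1 h at 37 °C, PCR-amplified and sequenced on an Illumina NextSeq500.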

ELK1 = target: T2, ELK1 (Homo sapiens, UniProt P19419 1-428); conditions: protein: recombinant; tags: N-terminal GST; dsDNA, one strand shown
T2 sequence: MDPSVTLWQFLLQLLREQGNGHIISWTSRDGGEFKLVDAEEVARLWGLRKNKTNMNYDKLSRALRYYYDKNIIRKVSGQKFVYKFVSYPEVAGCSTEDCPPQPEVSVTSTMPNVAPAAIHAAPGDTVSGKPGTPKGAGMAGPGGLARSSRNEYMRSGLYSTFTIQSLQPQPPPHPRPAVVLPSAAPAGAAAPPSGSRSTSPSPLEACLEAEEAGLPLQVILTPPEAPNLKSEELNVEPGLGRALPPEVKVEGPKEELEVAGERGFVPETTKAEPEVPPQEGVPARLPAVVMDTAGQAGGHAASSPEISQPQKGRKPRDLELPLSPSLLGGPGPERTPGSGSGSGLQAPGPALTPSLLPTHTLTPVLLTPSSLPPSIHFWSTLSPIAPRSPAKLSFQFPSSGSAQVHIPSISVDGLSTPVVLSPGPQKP
In short: as §1

GABPA = target: T3, GABPA (Homo sapiens, UniProt Q06546 1-454); conditions: protein: recombinant; tags: N-terminal GST; dsDNA, one strand shown
T3 sequence: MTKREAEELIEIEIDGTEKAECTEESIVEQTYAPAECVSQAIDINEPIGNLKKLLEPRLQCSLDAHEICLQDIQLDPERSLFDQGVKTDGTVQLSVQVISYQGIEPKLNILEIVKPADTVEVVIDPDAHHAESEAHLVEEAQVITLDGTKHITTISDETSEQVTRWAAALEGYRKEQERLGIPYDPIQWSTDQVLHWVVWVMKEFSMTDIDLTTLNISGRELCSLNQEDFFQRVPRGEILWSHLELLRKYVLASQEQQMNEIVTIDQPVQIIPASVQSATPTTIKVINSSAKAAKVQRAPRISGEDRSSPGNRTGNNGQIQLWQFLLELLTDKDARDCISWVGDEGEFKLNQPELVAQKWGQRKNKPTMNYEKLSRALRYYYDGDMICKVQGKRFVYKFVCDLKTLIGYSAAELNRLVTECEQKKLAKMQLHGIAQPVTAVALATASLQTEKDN
In short: as §1

ERG = target: T4, ERG (Homo sapiens, UniProt P11308 1-479); conditions: protein: recombinant; tags: N-terminal GST; dsDNA, one strand shown
T4 sequence: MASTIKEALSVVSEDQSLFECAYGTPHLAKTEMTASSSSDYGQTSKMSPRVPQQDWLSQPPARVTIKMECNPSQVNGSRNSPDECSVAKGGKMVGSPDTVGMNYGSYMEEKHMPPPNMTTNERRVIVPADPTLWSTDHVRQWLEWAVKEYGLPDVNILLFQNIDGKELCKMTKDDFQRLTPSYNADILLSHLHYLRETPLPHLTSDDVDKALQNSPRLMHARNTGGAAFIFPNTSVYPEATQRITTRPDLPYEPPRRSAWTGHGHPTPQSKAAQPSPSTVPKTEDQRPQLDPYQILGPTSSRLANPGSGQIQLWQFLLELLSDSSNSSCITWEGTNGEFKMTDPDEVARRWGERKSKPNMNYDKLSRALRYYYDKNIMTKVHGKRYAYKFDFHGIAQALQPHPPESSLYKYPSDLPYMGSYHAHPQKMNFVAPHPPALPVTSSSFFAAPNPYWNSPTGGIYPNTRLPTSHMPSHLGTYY
In short: as §1

ELF1 = ELF1 (Homo sapiens, UniProt P32519 1-619); conditions: protein: recombinant; tags: N-terminal GST; dsDNA, one strand shown
Chain of ELF1 (P32519 whole entry): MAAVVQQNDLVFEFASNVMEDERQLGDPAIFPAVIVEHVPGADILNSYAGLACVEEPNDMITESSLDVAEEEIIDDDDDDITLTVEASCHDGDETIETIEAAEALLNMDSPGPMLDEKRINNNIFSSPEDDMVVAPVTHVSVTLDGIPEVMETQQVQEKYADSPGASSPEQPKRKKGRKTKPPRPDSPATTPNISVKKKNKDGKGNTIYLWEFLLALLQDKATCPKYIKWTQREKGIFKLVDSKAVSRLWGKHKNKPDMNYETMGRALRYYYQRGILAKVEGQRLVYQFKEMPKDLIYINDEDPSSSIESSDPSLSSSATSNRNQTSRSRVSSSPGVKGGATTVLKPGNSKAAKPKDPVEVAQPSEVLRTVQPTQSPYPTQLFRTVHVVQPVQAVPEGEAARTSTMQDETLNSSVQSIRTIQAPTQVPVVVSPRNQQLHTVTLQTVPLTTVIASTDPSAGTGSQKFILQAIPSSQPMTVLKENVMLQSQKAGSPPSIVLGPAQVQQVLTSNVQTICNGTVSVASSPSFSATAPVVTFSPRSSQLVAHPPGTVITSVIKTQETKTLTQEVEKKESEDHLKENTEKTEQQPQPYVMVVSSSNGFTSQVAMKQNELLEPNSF
In short: as §1

EHF = target: T5, EHF (Homo sapiens, UniProt Q9NZC4 1-300); conditions: protein: recombinant; tags: N-terminal GST; dsDNA, one strand shown
T5 sequence: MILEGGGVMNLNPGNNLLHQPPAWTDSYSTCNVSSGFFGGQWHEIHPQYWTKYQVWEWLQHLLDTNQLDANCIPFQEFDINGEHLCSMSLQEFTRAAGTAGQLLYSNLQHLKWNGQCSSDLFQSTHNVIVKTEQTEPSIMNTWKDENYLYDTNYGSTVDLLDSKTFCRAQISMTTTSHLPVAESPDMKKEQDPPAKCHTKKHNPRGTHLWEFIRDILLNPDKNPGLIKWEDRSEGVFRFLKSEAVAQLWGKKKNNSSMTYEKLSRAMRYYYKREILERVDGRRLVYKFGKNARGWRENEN
In short: as §1

SPI1 = SPI1 (Homo sapiens, UniProt P17947 1-270); conditions: protein: recombinant; tags: N-terminal GST; dsDNA, one strand shown
In short: as §1

SPIB = SPIB (Homo sapiens, UniProt Q01892 1-262); conditions: protein: recombinant; tags: N-terminal GST; dsDNA, one strand shown
Chain of SPIB (Q01892 whole entry): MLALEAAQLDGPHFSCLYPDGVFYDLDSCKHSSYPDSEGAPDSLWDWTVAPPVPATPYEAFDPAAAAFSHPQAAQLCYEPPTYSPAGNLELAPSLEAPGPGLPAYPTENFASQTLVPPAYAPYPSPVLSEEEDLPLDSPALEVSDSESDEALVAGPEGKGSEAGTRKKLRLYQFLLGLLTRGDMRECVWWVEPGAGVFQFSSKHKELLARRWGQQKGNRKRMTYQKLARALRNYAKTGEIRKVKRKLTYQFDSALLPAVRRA
In short: as §1

ELK3 = target: T6, ELK3 (Homo sapiens, UniProt P41970 1-407); conditions: protein: recombinant; tags: N-terminal GST; dsDNA, one strand shown
T6 sequence: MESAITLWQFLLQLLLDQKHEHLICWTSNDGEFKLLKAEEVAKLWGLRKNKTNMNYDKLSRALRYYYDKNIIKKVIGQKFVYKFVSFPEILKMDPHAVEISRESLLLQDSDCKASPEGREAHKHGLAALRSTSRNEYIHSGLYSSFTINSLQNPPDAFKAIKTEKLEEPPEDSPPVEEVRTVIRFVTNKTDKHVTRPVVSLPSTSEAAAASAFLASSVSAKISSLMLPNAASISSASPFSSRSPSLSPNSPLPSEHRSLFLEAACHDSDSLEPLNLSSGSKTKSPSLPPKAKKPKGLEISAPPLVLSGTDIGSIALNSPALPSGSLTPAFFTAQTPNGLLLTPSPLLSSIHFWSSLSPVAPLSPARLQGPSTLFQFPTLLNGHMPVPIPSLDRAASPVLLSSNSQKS
In short: as §1

FEV = target: T7, FEV (Homo sapiens, UniProt Q99581 1-238); conditions: protein: recombinant; tags: N-terminal GST; dsDNA, one strand shown
T7 sequence: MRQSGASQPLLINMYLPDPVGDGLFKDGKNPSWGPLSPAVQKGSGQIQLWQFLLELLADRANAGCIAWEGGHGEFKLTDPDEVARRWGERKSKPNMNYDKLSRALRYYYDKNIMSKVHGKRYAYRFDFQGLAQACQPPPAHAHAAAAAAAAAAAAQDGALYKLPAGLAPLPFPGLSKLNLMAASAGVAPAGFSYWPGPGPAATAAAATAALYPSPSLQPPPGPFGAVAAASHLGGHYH
In short: as §1

ETV5 = ETV5 (Homo sapiens, UniProt P41161 1-510); conditions: protein: recombinant; tags: N-terminal GST; dsDNA, one strand shown
Chain of ETV5 (P41161 whole entry): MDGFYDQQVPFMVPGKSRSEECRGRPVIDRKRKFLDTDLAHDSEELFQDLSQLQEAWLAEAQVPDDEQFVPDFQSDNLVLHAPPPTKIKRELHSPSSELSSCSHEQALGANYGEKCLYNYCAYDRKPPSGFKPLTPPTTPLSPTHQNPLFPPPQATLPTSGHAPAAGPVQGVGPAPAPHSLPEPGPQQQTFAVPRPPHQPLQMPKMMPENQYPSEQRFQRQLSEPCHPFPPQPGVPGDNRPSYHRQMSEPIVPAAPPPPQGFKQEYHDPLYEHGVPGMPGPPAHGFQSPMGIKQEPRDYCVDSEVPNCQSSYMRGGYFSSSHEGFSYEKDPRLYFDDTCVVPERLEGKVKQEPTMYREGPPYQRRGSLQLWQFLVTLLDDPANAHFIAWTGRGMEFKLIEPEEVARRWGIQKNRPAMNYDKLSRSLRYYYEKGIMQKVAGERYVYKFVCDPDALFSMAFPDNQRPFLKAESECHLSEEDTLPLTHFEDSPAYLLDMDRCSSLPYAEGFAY
In short: as §1

HSF1 = HSF1 (Homo sapiens, UniProt Q00613 1-529); conditions: protein: recombinant; tags: N-terminal GST; chain copies: 3; dsDNA, one strand shown
Chain of HSF1 (Q00613 whole entry): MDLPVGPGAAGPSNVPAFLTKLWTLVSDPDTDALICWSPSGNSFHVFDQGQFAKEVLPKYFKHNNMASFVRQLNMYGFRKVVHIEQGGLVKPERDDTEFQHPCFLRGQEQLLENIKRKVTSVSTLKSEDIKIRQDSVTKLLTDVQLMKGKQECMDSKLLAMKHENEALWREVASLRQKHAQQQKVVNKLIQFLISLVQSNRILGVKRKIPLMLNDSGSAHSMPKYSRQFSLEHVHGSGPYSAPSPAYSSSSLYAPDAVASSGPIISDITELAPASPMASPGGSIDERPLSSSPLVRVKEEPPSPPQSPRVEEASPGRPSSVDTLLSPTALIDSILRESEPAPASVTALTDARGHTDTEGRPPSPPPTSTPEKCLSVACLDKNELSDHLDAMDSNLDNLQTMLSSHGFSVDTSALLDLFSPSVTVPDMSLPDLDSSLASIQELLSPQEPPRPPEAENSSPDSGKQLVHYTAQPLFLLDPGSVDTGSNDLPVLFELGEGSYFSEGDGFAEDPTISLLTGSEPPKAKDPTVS
In short: as §1

SPIC = target: T8, SPIC (Homo sapiens, UniProt Q8N5J4 1-248); conditions: protein: recombinant; tags: N-terminal GST; dsDNA, one strand shown
T8 sequence: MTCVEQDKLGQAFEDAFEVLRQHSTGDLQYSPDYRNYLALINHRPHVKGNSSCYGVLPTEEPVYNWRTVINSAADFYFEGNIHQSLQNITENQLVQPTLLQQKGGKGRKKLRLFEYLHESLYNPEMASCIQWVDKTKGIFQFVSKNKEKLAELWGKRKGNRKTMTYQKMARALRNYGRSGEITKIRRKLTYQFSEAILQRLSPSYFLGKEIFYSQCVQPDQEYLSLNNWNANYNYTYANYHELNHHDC
In short: as §1

ELF4 = ELF4 (Homo sapiens, UniProt Q99607 1-663); conditions: protein: recombinant; tags: N-terminal GST; dsDNA, one strand shown
Chain of ELF4 (Q99607 whole entry): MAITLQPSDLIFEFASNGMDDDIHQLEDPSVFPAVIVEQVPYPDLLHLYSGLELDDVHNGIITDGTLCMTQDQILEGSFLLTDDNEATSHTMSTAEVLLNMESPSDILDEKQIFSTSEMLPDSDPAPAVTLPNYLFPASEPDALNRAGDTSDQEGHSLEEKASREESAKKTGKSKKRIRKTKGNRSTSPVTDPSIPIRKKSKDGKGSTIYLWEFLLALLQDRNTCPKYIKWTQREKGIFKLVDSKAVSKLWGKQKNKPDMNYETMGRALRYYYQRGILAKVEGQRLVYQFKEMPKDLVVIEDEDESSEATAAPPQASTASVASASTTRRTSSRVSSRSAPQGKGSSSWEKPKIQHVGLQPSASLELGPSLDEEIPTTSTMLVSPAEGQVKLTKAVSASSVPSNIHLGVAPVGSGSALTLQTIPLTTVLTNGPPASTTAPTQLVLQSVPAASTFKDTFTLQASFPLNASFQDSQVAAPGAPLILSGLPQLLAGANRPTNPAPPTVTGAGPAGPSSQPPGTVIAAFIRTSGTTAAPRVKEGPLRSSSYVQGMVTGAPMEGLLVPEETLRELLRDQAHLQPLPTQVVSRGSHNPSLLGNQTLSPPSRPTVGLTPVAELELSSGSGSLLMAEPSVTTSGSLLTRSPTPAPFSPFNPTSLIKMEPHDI
In short: as §1

ELK4 = target: T9, ELK4 (Homo sapiens, UniProt P28324-2 1-405); conditions: protein: recombinant; tags: N-terminal GST; dsDNA, one strand shown
T9 sequence: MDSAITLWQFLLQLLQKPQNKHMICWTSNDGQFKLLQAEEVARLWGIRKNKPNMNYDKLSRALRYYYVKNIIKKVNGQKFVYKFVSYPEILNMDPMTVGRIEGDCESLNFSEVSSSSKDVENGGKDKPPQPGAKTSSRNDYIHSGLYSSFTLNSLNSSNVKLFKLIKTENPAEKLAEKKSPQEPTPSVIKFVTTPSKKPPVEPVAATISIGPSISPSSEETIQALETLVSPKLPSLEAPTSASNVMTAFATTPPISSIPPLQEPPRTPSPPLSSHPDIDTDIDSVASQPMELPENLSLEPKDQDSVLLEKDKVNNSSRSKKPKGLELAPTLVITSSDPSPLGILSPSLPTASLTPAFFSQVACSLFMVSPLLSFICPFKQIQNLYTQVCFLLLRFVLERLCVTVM
In short: as §1

ETV2 = target: T10, ETV2 (Homo sapiens, UniProt O00321 1-342); conditions: protein: recombinant; tags: N-terminal GST; dsDNA, one strand shown
T10 sequence: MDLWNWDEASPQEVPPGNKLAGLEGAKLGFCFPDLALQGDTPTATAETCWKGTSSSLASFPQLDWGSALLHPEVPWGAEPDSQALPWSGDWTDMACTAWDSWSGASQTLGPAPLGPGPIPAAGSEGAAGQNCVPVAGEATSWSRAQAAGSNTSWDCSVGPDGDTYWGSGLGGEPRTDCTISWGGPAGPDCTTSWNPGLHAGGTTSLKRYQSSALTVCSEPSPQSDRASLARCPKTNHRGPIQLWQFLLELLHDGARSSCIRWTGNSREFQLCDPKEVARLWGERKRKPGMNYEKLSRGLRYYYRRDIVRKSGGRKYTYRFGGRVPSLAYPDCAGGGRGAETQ
In short: as §1

CRX = CRX (Homo sapiens, UniProt O43186 1-299); conditions: protein: recombinant; tags: N-terminal GST; dsDNA, one strand shown
Chain of CRX (O43186 whole entry): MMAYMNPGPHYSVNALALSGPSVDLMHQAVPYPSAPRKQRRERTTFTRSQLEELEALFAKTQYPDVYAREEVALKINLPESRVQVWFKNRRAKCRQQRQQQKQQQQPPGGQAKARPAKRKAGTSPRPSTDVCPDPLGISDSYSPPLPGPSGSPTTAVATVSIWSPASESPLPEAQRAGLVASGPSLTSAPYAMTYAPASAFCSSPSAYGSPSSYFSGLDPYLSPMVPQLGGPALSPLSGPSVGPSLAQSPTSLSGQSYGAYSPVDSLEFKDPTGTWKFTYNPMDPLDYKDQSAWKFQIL
In short: as §1

ETV1 = ETV1 (Homo sapiens, UniProt P50549 1-477); conditions: protein: recombinant; tags: N-terminal GST; dsDNA, one strand shown
Chain of ETV1 (P50549 whole entry): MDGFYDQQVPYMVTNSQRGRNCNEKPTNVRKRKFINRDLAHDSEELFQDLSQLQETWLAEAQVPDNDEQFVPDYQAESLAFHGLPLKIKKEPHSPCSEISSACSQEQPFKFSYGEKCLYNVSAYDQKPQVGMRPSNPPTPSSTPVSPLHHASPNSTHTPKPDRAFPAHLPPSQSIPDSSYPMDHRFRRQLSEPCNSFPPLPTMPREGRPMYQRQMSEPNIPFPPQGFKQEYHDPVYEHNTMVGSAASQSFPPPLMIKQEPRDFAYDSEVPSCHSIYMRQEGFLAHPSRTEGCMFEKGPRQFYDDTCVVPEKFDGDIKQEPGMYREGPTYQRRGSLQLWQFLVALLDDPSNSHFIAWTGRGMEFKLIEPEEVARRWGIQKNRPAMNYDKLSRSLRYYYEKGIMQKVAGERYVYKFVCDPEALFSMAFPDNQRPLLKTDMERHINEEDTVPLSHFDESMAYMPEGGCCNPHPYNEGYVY
In short: as §1

| Sequence | binding signal (FLI1) | binding signal (ELK1) | binding signal (GABPA) | binding signal (ERG) | binding signal (ELF1) | binding signal (EHF) | binding signal (SPI1) | binding signal (SPIB) | binding signal (ELK3) | binding signal (FEV) | binding signal (ETV5) | binding signal (HSF1) | binding signal (SPIC) | binding signal (ELF4) | binding signal (ELK4) | binding signal (ETV2) | binding signal (CRX) | binding signal (ETV1) |
| --- | --- | --- | --- | --- | --- | --- | --- | --- | --- | --- | --- | --- | --- | --- | --- | --- | --- | --- |
| TCGATA | 1.17 fold enrichment (6-mer frequency, TF over GST control) | 1.03 fold enrichment (6-mer frequency, TF over GST control) | 1.08 fold enrichment (6-mer frequency, TF over GST control) | 1.1 fold enrichment (6-mer frequency, TF over GST control) | 1.11 fold enrichment (6-mer frequency, TF over GST control) | 1.12 fold enrichment (6-mer frequency, TF over GST control) | 1.12 fold enrichment (6-mer frequency, TF over GST control) | 1.03 fold enrichment (6-mer frequency, TF over GST control) | 1.06 fold enrichment (6-mer frequency, TF over GST control) | 1.05 fold enrichment (6-mer frequency, TF over GST control) | 1.07 fold enrichment (6-mer frequency, TF over GST control) | 1.35 fold enrichment (6-mer frequency, TF over GST control) | 1.28 fold enrichment (6-mer frequency, TF over GST control) | 1.15 fold enrichment (6-mer frequency, TF over GST control) | 1.16 fold enrichment (6-mer frequency, TF over GST control) | 1.16 fold enrichment (6-mer frequency, TF over GST control) | 1.24 fold enrichment (6-mer frequency, TF over GST control) | 1.03 fold enrichment (6-mer frequency, TF over GST control) |
| TTTTAG | 1.2 fold enrichment (6-mer frequency, TF over GST control) | 1.07 fold enrichment (6-mer frequency, TF over GST control) | 1.19 fold enrichment (6-mer frequency, TF over GST control) | 1.19 fold enrichment (6-mer frequency, TF over GST control) | 1.21 fold enrichment (6-mer frequency, TF over GST control) | 1.12 fold enrichment (6-mer frequency, TF over GST control) | 1.15 fold enrichment (6-mer frequency, TF over GST control) | 1.3 fold enrichment (6-mer frequency, TF over GST control) | 1.16 fold enrichment (6-mer frequency, TF over GST control) | 1.14 fold enrichment (6-mer frequency, TF over GST control) | 1.09 fold enrichment (6-mer frequency, TF over GST control) | 1.19 fold enrichment (6-mer frequency, TF over GST control) | 1.13 fold enrichment (6-mer frequency, TF over GST control) | 1.24 fold enrichment (6-mer frequency, TF over GST control) | 1.1 fold enrichment (6-mer frequency, TF over GST control) | 1.13 fold enrichment (6-mer frequency, TF over GST control) | 1.48 fold enrichment (6-mer frequency, TF over GST control) | 1.19 fold enrichment (6-mer frequency, TF over GST control) |
